KAT2A inh – GCN5L2 (KAT2A) acetyltransferase inhibition | Q92830 | GCN5L2 HAT assay, ThioGlo1 CoA-SH fluorescence | Potency, µM (doses to about 58.9 µM), without a hit: top-dose activity change, negative = inhibition, actives largely listed as inhibitors | 390,000 tested, 0.21% active
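qHTS, 1536-well. 20nM enzyme, pH 7.5 HEPES/EDTA/Tween-20 buffer; 15 min compound preinc., RT. Start: 75uM H3(1-25), 70uM AcCoA, 50uM ThioGlo1. Read Ex340/Em540 at t=0 (autofluorescence flag) and t=20 min.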
TDP1 cell CPT – growth inhibition of DT40 Tdp1-/-;hTDP1 cells with camptothecin (screen for TDP1 inhibitors); chicken DT40 Tdp1-/-;hTDP1 cells + 20 nM CPT, ATP luminescence, 48 h; 420,000 tested, 12% active; Potency, µM (highest dose often 46.2 µM), for inactives: at the highest dose activity change, negative = growth inhibition, most hits filed as inhibitors; note: nearly all actives have a fitted effect of over 55% in size
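Chicken DT40 Tdp1-/- cells stably complemented with human TDP1 were seeded at 400 cells/well in medium containing 20 nM camptothecin, exposed to pin-transferred compounds, and grown at 37 °C for at least 48 hr. Viability was read as ATP luminescence.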
PLK1 PBD block – PLK1 (human) polo-box domain binding inhibition. P53350. Plk1 PBD binding of FITC phosphopeptide, fluorescence polarization. Potency, µM, for inactives: max response, negative = inhibition, usual class: inhibitors. 360,000 tested, 2.8% active; note: series mostly up to about 57 µM; nearly all actives have a fitted effect of over 65% in size
Target sequence (P53350 whole entry, looked up, the tested form may be a part): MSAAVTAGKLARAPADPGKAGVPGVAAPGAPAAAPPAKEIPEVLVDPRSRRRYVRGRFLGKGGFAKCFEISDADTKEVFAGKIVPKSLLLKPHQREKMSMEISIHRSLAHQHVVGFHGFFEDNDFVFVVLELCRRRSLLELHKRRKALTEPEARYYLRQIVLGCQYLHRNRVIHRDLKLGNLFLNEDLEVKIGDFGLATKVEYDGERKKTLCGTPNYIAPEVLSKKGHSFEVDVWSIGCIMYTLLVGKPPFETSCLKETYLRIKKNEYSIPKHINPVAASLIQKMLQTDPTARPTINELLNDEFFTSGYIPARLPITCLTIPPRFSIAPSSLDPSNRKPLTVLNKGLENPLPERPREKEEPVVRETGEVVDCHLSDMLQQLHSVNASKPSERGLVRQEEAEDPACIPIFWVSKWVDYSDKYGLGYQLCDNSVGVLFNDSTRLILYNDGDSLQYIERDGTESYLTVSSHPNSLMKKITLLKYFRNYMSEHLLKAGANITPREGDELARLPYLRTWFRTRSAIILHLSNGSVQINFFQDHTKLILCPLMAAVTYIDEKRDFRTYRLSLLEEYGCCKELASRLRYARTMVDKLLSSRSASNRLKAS
DT40 TDP1 no CPT – qHTS for Inhibitors of human tyrosyl-DNA phosphodiesterase 1 (TDP1): qHTS in cells in absence of CPT. 420,000 tested, 15% active. Potency, µM (doses to about 46.2 µM), for the others: at the top dose activity change, negative = growth inhibition, actives largely listed as inhibitors. DT40 Tdp1-/- hTDP1 cells, no CPT, ATP luminescence, 48 h; note: nearly all actives have a fitted effect of over 55% in size
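Seeded 400 DT40-hTDP1 cells/well (vehicle DMSO, no 20 nM CPT); pinned compounds; ≥48 hr at 37 °C; CellTiter-Glo luminescence as viability measure.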
VDR inh – inhibitors of human vitamin D receptor. P11473. VDR-SRC2-3 peptide fluorescence polarization, 2 h. Potency, µM, without a hit: max response, negative = inhibition, most hits filed as inhibitors. 400,000 tested, 0.93% active
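Fluorescence polarization assay measuring small-molecule disruption of VDR binding to the coregulator peptide SRC2-3. Compounds were pin-transferred (23 nl) into the reagent mix and incubated 2 h at room temperature before reading.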
TDP1 inh – TDP1 (human) enzyme inhibition | 350,000 tested, 0.28% active | AID 485290 | Potency, µM (doses to about 130 µM), without a hit: at the top dose activity change, negative = inhibition, usual class: inhibitors | recombinant TDP1, AlphaScreen DNA substrate cleavage; note: nearly all actives have a fitted effect of over 40% in size
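Steps: enzyme plus compound, 15 min RT; add biotin/phosphotyrosine-FITC oligonucleotide (15 nM final), react 5 min; add donor/acceptor beads (10 ug/ml final), 10 min; read AlphaScreen. Tdp1 at 1 nM final.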
* hit, by the source's call; ? = inconclusive; . = no result shown; [ ] = dose if it differs, or a comment. An excerpt weighted towards active compounds, which were near 18% of everything screened. Calls come from the whole dose curve; as a rule, active = well fitted curve in the direction sought with a large enough effect; inconclusive = small, poorly fitted or top-dose-only effect, or another doubt; inactive = no such curve, though single readings can be large; an effect the other way counts as inactive or inconclusive. % is set by controls: 0 for no effect and ±100 for the full control effect; potency is the fitted concentration of half-maximal effect.

SMILES	KAT2A inh	TDP1 cell CPT	PLK1 PBD block	DT40 TDP1 no CPT	VDR inh	TDP1 inh
Cc1cccc(-c2nc(NCCCN(C)C)c3ccccc3n2)c1	-19.2%	?	-1.3%	?	32.5%	1.7%
Cc1ccc(CSc2nnc(-c3ccc4c(c3)OCO4)o2)cc1	1.1%	-5.7%	-2.2%	-23.9%	10.0%	5.7%
O=C1N/C(=N/Nc2ccccc2)S/C1=C\c1ccccc1	?	-10.0%	21.2µM*	-17.3%	44.7µM*	-9.8%
COc1ccccc1-c1ccc2ncnc(NCc3ccccc3)c2c1	-18.2%	?	.	?	?	.
CCc1ccc2c(c1)NC(=O)C2(C)Cc1cccc(F)c1 (stereo not given)	.	?	-9.5%	?	.	.
O=C(NCCN1CCC(Cc2ccccc2)CC1)C1CCN(S(=O)(=O)N2CCC3(CC2)OCCO3)CC1	-9.0%	14.6µM*	-8.6%	18.4µM*	-3.1%	4.9%
O=C(c1ccco1)N1CCC[C@@]2(CCN(c3ccncc3)C2)C1	9.8%	13.2%	.	-29.8%	4.7%	.
O=C1NC2c3c(Cl)sc(Cl)c3C(=O)C2O1 (stereo not given)	.	20.6µM*	15µM*	20.6µM*	?	.
Cc1cc(C(=O)CSc2nnc(Nc3ccccc3)s2)c(C)n1CC1CCCO1 (stereo not given)	-6.4%	11.6µM*	-14.2%	?	7.0%	5.1%
CC1CN(C)C(C)c2c1oc1ccc(N)cc21 (stereo not given)	0.6%	?	-8.3%	10.3µM*	-7.5%	0.0%
CCCNC(=O)OC[C@@H]1O[C@H](CCO/N=C(\C)CCC(=O)OC[C@@H]2O[C@H](c3ccccc3)C=C[C@@H]2Oc2ccc(OC)cc2)C=C[C@@H]1Oc1ccc(OC)cc1	.	.	.	.	.	5.8%[21 µM]
CC1C=CCCOC1c1ccccc1 (stereo not given)	.	.	.	.	.	5.8%[21 µM]
Cc1ccc(C(=O)N2CCc3cc(CNS(=O)(=O)c4cccs4)ccc32)cc1	-17.1%	14.6µM*	.	18.4µM*	4.6%	0.0%
COc1ccc2nc(/C=N/NC(=O)[C@H](CCSC)NC(=O)OC(C)(C)C)ccc2c1	-8.4%	7.1%	-2.0%	2.5%	-5.5%	0.0%
Cc1nc(Nc2ccc(Cl)cc2)cc(-c2ccccc2)n1	-19.8%	23.1µM*	.	-102.6%	10.2%	-2.6%
CCOC(=O)c1cc(C)n(CC2CCC(C(=O)Nc3ccc(Cl)cc3)CC2)c1C (stereo not given)	-5.0%	18.4µM*	.	11.6µM*	10.8%	2.8%
COc1ccc(NC(=O)CN(C)C(=O)c2ccc(N3CCCCC3)c([N+](=O)[O-])c2)cc1	-8.2%	?	-3.0%	14.6µM*	-4.7%	4.7%
COc1ccc(CCN2C(=O)N[C@@H](C(C)C)C2=O)cc1	-7.4%	13.4%	-1.2%	-1.6%	-0.5%	.
CCCCNC(=S)Nc1cccc2cnccc12	-2.4%	13µM*	?	23.1µM*	0.3%	2.7%
O=C(NC(c1ccc(-c2ccccc2)cc1)c1cnccn1)C1CCN(Cc2ccc3c(c2)OCO3)CC1 (stereo not given)	.	5.8µM*	5.5%	5.17µM*	.	.
O=c1cc(N2CCN(c3ccc(F)cc3)CC2)[nH]c(=O)n1-c1ccc(Br)cc1	1.9%	?	.	?	5.9%	0.0%
Cc1nc(CN2CCN(Cc3nc(C(c4ccccc4)c4ccccc4)no3)CC2)cs1	-3.3%	7.31µM*	-5.2%	10.3µM*	6.4%	2.7%
CCn1c(CNC(C)=O)nnc1SCC(=O)c1ccc(Br)cc1	-10.0%	-20.8%	-20.7%	-15.2%	-67.7%	-3.3%
CCCC(NC(=S)NCC1CCCO1)C12CC3CC(CC(C3)C1)C2 (stereo not given)	-5.4%	?	-10.9%	?	-11.2%	0.0%
O=C(NC1CCCCCC1)c1c(O)nc2sccn2c1=O	-3.5%	16.4µM*	-7.8%	14.6µM*	-20.1%	.
SMILES	KAT2A inh	TDP1 cell CPT	PLK1 PBD block	DT40 TDP1 no CPT	VDR inh	TDP1 inh
CC1(C)CC(=O)C2=C(C1)NC(=S)C(C#N)C21CCCCC1 (stereo not given)	-13.4%	?	10.6µM*	-16.1%	?	4.3%
C[C@@H]1CN([C@@H](C)CO)C(=O)CCCn2nncc2CO[C@@H]1CN(C)C(=O)c1ccccc1	.	8.5%	-3.1%	-2.6%	.	.
COc1ccc(Cl)cc1NC(=O)CN(C)C(=O)c1ccc(N2CCCCC2)c([N+](=O)[O-])c1	-15.1%	9.2µM*	3.4%	16.4µM*	-5.2%	.
CCn1nc(NS(=O)(=O)c2ccc(NC(C)=O)cc2)c2cc3ccccc3nc21	-5.5%	?	23.8µM*	?	?	5.7%
Cc1cc(OCC(O)CNC(C)c2ccccc2)ccc1C(C)C (stereo not given)	-3.2%	23.1µM*	2.7%	23.1µM*	0.5%	.
COc1cc(C2c3c(-c4ccccc4O)n[nH]c3C(=O)N2Cc2ccncc2)ccc1O (stereo not given)	-3.9%	-6.4%	.	-7.2%	10.5%	2.3%
CCOC(=O)c1ccc(Nc2cc(-c3ccccc3)nc(C)n2)cc1	-1.6%	-29.3%	.	?	2.2%	-3.6%
CC(=O)N1CCc2c(sc3c2c(=O)n(-c2ccccc2C)c(=O)n3CC(=O)Nc2ccccc2)C1	-1.7%	27.3%	.	18.7%	-11.3%	0.0%
COc1ccc(S(=O)(=O)N2CCC(C(=O)NCC(=O)Nc3c(C)cccc3C)CC2)cc1OC	.	-11.6%	-13.1%	?	-25.9%	.
Cc1ccc(-c2nc3c(C)cc(Br)cn3c2Cc2ccsc2)cc1	.	18.4µM*	-28.6%	?	.	.
Cc1cc(NC(=O)CSc2nc(C3CC3)nc3sc(C)c(C)c23)no1	-10.6%	8.2µM*	?	8.2µM*	17.7%	-5.7%
Nc1c(-c2ccc(F)cc2)nc2ncccn12	.	13.0%	-7.8%	-3.3%	.	.
CSCCOC(=O)C1=C(C)Nc2ccc(C)cc2S1	-6.9%	20.6µM*	18.9µM*	16.4µM*	?	7.9%
CCN1CCN(C(c2ccc(C)cc2)c2sc3nc(-c4ccco4)nn3c2O)CC1 (stereo not given)	-15.4%	4.2%	.	0.0%	17.8%	5.2%
COC(=O)[C@]12CCCCC=C1N(Cc1cccc3ccccc13)C(=O)[C@H](CC(=O)NCCCN1CCCC1=O)C2	.	?	6.3%	16.4µM*	.	.
NS(=O)(=O)c1ccc(CNC(=O)NC23CC4CC(CC(C4)C2)C3)cc1	-0.2%	-13.8%	-4.7%	-8.2%	0.9%	10.3%

Screens deposited in PubChem by National Center for Advancing Translational Sciences (NCATS).
